Records with an inconclusive call do not appear. Calls of active or inactive are those of the source.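 Rule for the calls, unless noted: active = viability at or below 30% in both replicate assays; inconclusive = viability at or below 30% in just one of the two assays; inactive = the rest.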
Key:
[1] = reduced viability of SK-BR-3 breast cancer cells – cell-based, 24 h, human, pilot screen (AID 572;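 active = viability at or below 10% of carrier control in both of two separate runs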;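 note: compound exposure lasted between 18 and 24 h rather than exactly 24 h; 100% = carrier-treated control wells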); details: SK-BR-3 viability, CellTiter-Glo luminescence, at 10 µM, stronger effect = lower value
[2] = HUVEC growth inhibition – cell-based, human, primary screen (AID 575); details: HUVEC proliferation, CellTiter-Glo luminescence, 72 h; at 10 µM; stronger effect = lower value;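 note: 100% = median of untreated cell wells with 0.1% DMSO on each plate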
[3] = H69AR cell proliferation blockers – human, duplicate replicates, primary screen (AID 580;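 active = viability at or under a set limit in both replicates, limit being median viability minus 3 SD, cut at about 48% in these data, passing the limit was not always enough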;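 note: 100% = mean luminescence of untreated wells and 0% = no signal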); details: H69AR lung tumor cells viability, ATP luminescence, 72 h; at 10 µM; stronger effect = lower value
[4] = MRP1 drug-resistance reversers in H69AR cells – cell-based, doxorubicin co-treatment, pilot screen (AID 601;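 active = viability loss from added drug above about 55%, and viability with drug at most 40%, in both replicates, limit read from the data, passing the limit was not always enough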); details: CellTiter-Glo, 72 h, at 10 µM; for differential viability (reversal): stronger effect = higher value
[5] = yeast transport mutant growth inhibition pilot in 384-well plates, post-Golgi transport modulator project (AID 636; in the data active = inhibition above about 31%); details: absorbance 615 nm, about 18 h, stronger effect = higher value
[6] = growth suppression of yeast trafficking mutant, preliminary HTS, modulators of trafficking downstream of Golgi apparatus project, 1536-format plate, OD 615 nm (AID 637; in the data active = inhibition above about 30%); details: yeast transport mutant growth, absorbance 615 nm, 18 h; stronger effect = higher value
[7] = S. cerevisiae growth inhibition in permissive medium (OD615), pilot counter-assay for S. cerevisiae lifespan shortening project, permissive growth control (AID 705;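 active = growth inhibition above 25% in both replicates, a cutoff set 3 SD above the mean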); details: OD615, 24 h, at 10 µM, stronger effect = higher value
[8] = S. cerevisiae growth inhibition in restrictive medium, OD615, pilot screen, restrictive growth control, yeast lifespan reduction project (AID 706;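 active = growth inhibition above a set limit, 3 SD over mean compound inhibition, in both replicates, cut at about 43% in these data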;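 note: modified DeaD lifespan yeast strain shifted to restrictive glucose medium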); details: OD615, 48 h, at 10 µM, stronger effect = higher value
[9] = doxorubicin toxicity protection in MRP-1 cells – H69AR cells, CellTiter-Glo, duplicate, MRP-1 activator project, pilot screen (AID 807;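 active = viability increase at or above a cutoff of the median across tested compounds plus 3 SD, cut at about 8.5% in these data, passing the limit was not always enough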;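 note: compound pretreatment 18-22 h then 72 h combined with doxorubicin; 0% = doxorubicin alone and 100% = vehicle without doxorubicin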); details: H69AR viability with doxorubicin, CellTiter-Glo luminescence; at 10 µM; stronger effect = higher value
[10] = viability of HCT116 without oncogenic beta-catenin – human colon tumor cells, pilot screen (AID 823;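 active = cell viability at or below a set limit in both duplicate runs, the limit being the all-compound median minus 4 SD, cut at about 23% in these data, passing the limit was not always enough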;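 note: 0% = wells killed by 20 µM Hyamine and 100% = untreated DMSO cell wells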); details: HCT116 beta-catenin knockout viability, CellTiter-Glo, 60 h; at 10 µM; stronger effect = lower value
[11] = viability of PTEN-null HCT116 cells – cell-based, HCT116 clonal line, CellTiter-Glo, pilot screen (AID 824;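 active = viability at or below 27.92% in each of two runs, the all-compound median minus 4 SD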;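 note: 0% = 20 µM Hyamine control and 100% = vehicle cell control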); details: HCT116 PTEN-deleted viability, 60 h, at 10 µM, stronger effect = lower value
[12] = RAM pathway blockade in budding yeast – dse1pr::URA3 reporter, 5-FOA selection, pilot screen (AID 869;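 active = inhibition over a set limit, the all-compound mean plus 3 SD, in both replicate runs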;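 note: 0% = DMSO wells with no growth and 100% = 10 µM 1-NA-PP1 with full growth; RAM network block rescues cells from 5-FOA so hits raise OD615 growth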); details: S. cerevisiae dse1pr::URA3 5-FOA growth, OD615, 2 d; at 10 µM; stronger effect = higher value; strain carries analog-sensitive mutant Cbk1 kinase
[13] = H69AR cells + 2 uM doxorubicin, measured here: viability with 2 uM doxorubicin, stronger effect = lower value
[14] = H69AR cells, compound alone cytotoxicity

SMILES | viability [1] | viability [2] | viability [3] | differential viability (reversal) ([4]; H69AR cells + 2 uM doxorubicin) | viability [4, 13] | viability [4, 14] | inhibition [5] | inhibition [6] | growth inhibition [7] | growth inhibition [8] | viability increase [9] | viability [10] | viability [11] | inhibition [12]
CC(C)(Oc1ccc(CCNC(=O)c2ccc(Cl)cc2)cc1)C(=O)O | 95% (inactive) | 83.1% (inactive) | 105% (inactive) | 8.17% (inactive) | 96.8% | 105% | -4.29% (inactive) | -0.67% (inactive) | – | – | – | – | – | –
Cn1c(=O)c2c(nc(N3CCN(c4ccccc4)CC3)n2CCCc2ccccc2)n(C)c1=O | 68% (inactive) | 90.6% (inactive) | 84.1% (inactive) | 1.85% (inactive) | 82.2% | 84.1% | -3.33% (inactive) | 7.09% (inactive) | – | – | – | – | – | –
CCOC(=O)Cc1csc(NC(=O)c2cccc(OC)c2)n1 | 75% (inactive) | 104% (inactive) | 103% (inactive) | 0.32% (inactive) | 102% | 103% | -5.75% (inactive) | -5.64% (inactive) | – | – | – | – | – | –
Cc1cc(C)n(C(=O)C23CC4CC(CC(C4)C2)C3)n1 | 106% (inactive) | 85.9% (inactive) | 99.3% (inactive) | 3.23% (inactive) | 96.1% | 99.3% | -8.36% (inactive) | -5.32% (inactive) | – | – | – | – | – | –
Clc1cccc(Cl)c1COc1ccncc1 | 88% (inactive) | 91.5% (inactive) | 97.2% (inactive) | 2.84% (inactive) | 94.3% | 97.2% | 0.82% (inactive) | 27.4% (inactive) | – | – | – | – | – | –
COc1ccc(-c2ccc(-c3noc(-c4ccccc4OC)n3)c(OC)n2)cc1 | 62% (inactive) | 63.9% (inactive) | – | -2.01% (inactive) | 64.9% | 62.9% | -4.59% (inactive) | 18.9% (inactive) | – | – | – | – | – | –
CCOC(=O)N1CCC(n2c(SCC(=O)NCc3ccco3)nc3ccsc3c2=O)CC1 | 81% (inactive) | 88.3% (inactive) | 78.5% (inactive) | – | – | – | -3.55% (inactive) | 2.67% (inactive) | – | – | – | – | – | –
O=C(CNCC1CCCO1)Nc1ccccc1-n1cccc1 (centres undefined) | 80% (inactive) | 106% (inactive) | 95.7% (inactive) | 5.03% (inactive) | 90.6% | 95.7% | -8.38% (inactive) | -2.36% (inactive) | – | – | – | – | – | –
O=C(/C=C/c1ccccc1)c1ccccc1 | 107% (inactive) | 50.2% (inactive) | – | -2.5% (inactive) | 4.56% | 2.06% | 1.95% (inactive) | 0.67% (inactive) | – | – | – | – | – | –
C/C=C(/C(=C/C)c1ccc(O)cc1)c1ccc(O)cc1 | 123% (inactive) | 54.9% (inactive) | – | -57.5% (inactive) | 85.2% | 27.6% | 0.65% (inactive) | 25% (inactive) | – | – | – | – | – | –
CC(C)(C)n1ncc2c(=O)n(CC(=O)NCc3ccc(F)cc3)cnc21 | 95% (inactive) | 63.4% (inactive) | 14.6% (active) | -59.8% (inactive) | 74.4% | 14.6% | 2.43% (inactive) | -5.27% (inactive) | – | – | – | – | – | –
OCCN1CCN(CCCN2c3ccccc3Sc3ccc(C(F)(F)F)cc32)CC1 | 3% (active) | 2.4% (active) | – | -2.74% (inactive) | 3.77% | 1.03% | – | – | – | – | – | – | – | –
S=c1[nH]nc(Cc2ccccc2)n1Cc1ccco1 | 78% (inactive) | 108% (inactive) | 96.3% (inactive) | -2.76% (inactive) | 99.1% | 96.3% | -1.64% (inactive) | -6.94% (inactive) | – | – | – | – | – | –
CC1(C)Cc2c(C#N)c(SCCC#N)nc(N3CCOCC3)c2CS1 | 83% (inactive) | 86.6% (inactive) | 84.2% (inactive) | – | – | – | -3.42% (inactive) | -4.84% (inactive) | – | – | – | – | – | –
N#Cc1cc2c(nc1SCC(=O)Nc1sc3c(c1C#N)CCC3)CCCCC2 | 82% (inactive) | 79.5% (inactive) | – | -16.5% (inactive) | 57.4% | 40.9% | -7.84% (inactive) | -8.91% (inactive) | – | – | – | – | – | –
CC1=NN(c2ccccc2)C(=O)C1 | 96% (inactive) | 74.6% (inactive) | 94.5% (inactive) | -10.1% (inactive) | 105% | 94.5% | 1.95% (inactive) | 0.67% (inactive) | – | – | – | – | – | –
O=C(CSc1n[nH]c(=O)[nH]c1=O)c1ccccc1 | 110% (inactive) | 105% (inactive) | 101% (inactive) | 4.23% (inactive) | 97% | 101% | -2.4% (inactive) | -3.82% (inactive) | – | – | – | – | – | –
CCOC(=O)c1ccccc1NC1c2ccccc2C(=O)N1C1CCN(C(=O)OCC)CC1 (centres undefined) | 126% (inactive) | 76.2% (inactive) | 80.5% (inactive) | 37.6% (inactive) | 42.9% | 80.5% | -4.13% (inactive) | -3.17% (inactive) | 3.84% (inactive) | 4.88% (inactive) | -7.16% (inactive) | 50.3% (inactive) | 46.2% (inactive) | 1.9% (inactive)
O=C(CN1CCN(Cc2ccc3c(c2)OCO3)CC1)N1CCc2[nH]c3ccc(F)cc3c2C1 | 96% (inactive) | 58.8% (inactive) | – | -8.87% (inactive) | 61.4% | 52.5% | -2.13% (inactive) | -6% (inactive) | – | – | – | – | – | –

From PubChem BioAssay
